TEAD-YAP inh: TEAD-YAP interaction inhibition, primary screen, TEAD-YAP interaction inhibitor project, luminescence, HEK-TIYL cells. TEAD-Gal4/YAP UAS-luciferase luminescence. inhibition, % at 9.12 µM. 640,000 tested, 1.4% active. AID 1259422, 2018; in the data active = inhibition above about 32%;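 also: 0% = median of test compound wells and 100% = reference inhibitor wells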
FBW7 activator: FBW7 E3 ligase activators, primary screen, biochemical, AlphaScreen, human. normalized activity (activation), % at 26.1 µM. AlphaScreen FBW7–phospho-cyclin E peptide binding, activator screen. 650,000 tested, 0.13% active. F-box/WD repeat-containing protein 7 (Homo sapiens), Q969H0; in the data active = normalized activity above about 1.9%;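 also: purified mutant Fbw7 with reduced substrate affinity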
MITF primary: MITF inhibitors, primary screen, biochemical, AlphaScreen, human; Microphthalmia-associated transcription factor (Homo sapiens), O75030; AlphaScreen MITF homodimerization, bead proximity signal; inhibition, % at 2.6 µM; 650,000 tested, 0.91% active; in the data active = inhibition above about 50%;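 also: 0% = vehicle wells with protein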
Target sequence (O75030 whole entry, looked up): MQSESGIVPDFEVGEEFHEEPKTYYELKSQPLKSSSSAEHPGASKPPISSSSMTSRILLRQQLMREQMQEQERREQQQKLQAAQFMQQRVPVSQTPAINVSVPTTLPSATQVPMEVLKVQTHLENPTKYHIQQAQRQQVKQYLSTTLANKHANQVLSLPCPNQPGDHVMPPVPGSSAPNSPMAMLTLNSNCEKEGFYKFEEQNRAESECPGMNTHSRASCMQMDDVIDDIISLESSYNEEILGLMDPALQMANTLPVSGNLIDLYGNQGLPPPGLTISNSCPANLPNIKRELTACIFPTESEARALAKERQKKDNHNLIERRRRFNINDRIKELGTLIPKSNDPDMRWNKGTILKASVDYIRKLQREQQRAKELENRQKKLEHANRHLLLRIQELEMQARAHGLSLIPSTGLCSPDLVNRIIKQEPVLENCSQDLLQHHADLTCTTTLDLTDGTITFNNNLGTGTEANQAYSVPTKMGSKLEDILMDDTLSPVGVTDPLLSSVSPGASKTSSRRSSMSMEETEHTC
GPR151 activ: activators of human GPR151, primary screen, cell-based, PathHunter beta-arrestin, luminescence; AID 1508602, 2020; G-protein coupled receptor 151 (Homo sapiens), Q8TDV0; activation, % at 11.2 µM; 650,000 tested, 1% active; PathHunter beta-arrestin GPR151 cells; in the data active = activation above about 4.9%;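 also: 0% = median of compound wells and 100% = cells with positive control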
MITF inh conf: MITF inhibitors, retest of hits, confirmation, biochemical, AlphaScreen, triplicate; AlphaScreen MITF homodimerization, biotin/His-MITF beads; shares compounds with MITF primary; 4,700 tested, 16% active; inhibition, % at 2.6 µM;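 active = inhibition above a cutoff derived from the DMSO control wells, cut at about 28% in these data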;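 also: 0% = MITF dimer wells with DMSO only; inhibitors lower the bead chemiluminescence by keeping MITF from dimerizing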
AS interf DR: AlphaScreen optical interference compounds, dose response, counter-screen, biochemical, HTS. AID 1259373, 2018. 480 tested, 6% active. IC50, µM. AlphaScreen optical interference counterscreen, cell-free. shares compounds with MITF primary; call rule not given here
AlphaScreen intf2: AlphaScreen optical interference compounds, counter-screen for MITF inhibitor project, biochemical, triplicate; 4,700 tested, 7.6% active; shares compounds with MITF primary; LysRS AlphaScreen counterscreen, signal interference; inhibition, % at 2.6 µM; AID 1259376, 2018;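 active = inhibition above a cutoff derived from the DMSO control wells, cut at about 30% in these data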
* hit, by the source's call; . = not tested or not shown. Sampled rows, rich in hits. Any-hit rate of the full collection: about 3.5%.

SMILES	TEAD-YAP inh	FBW7 activator	MITF primary	GPR151 activ	MITF inh conf	AlphaScreen intf2	others
CC(C)n1nnnc1SCC(=O)OC1CCCCC1	5	1	11	0	.	.
Cc1ccc(CN(C(=O)c2ccc(F)cc2)C2CC(C)(C)NC(C)(C)C2)o1	3	0	17	0	.	.
c1ccc(COc2ccc(OCCCCn3ccnc3)cc2)cc1	-4	0	60*	-1	36*	25	AS interf DR=>6.5
C(=N\Nc1nncc2ccccc12)/c1ccccn1	78*	0	82*	-2	18	29
CCc1cccc(OCCn2ccnc2)c1	-3	0	54*	0	4	6
CCN1CCN(CCCOc2ccc(OCc3ccccc3)cc2)CC1	-13	0	34	0	.	.
CS(=O)(=O)N1CCN(CC(=O)c2ccco2)CC1	5	0	57*	2	14	12
Cc1cccc(CN2CCN(C(=O)c3ccc(F)cc3)CC2)c1	6	1	68*	-1	17	11
O=C(Nc1cc(C(F)(F)F)ccc1Cl)c1nn2c(C(F)(F)F)cc(-c3ccccc3)nc2c1Cl	-1	0	65*	-1	-1	-1
CC1CN(Cc2ccc(C(F)(F)F)cc2)CC(C)O1 (stereo not given)	8	0	55*	-1	1	4
Cc1cccc(CN2CCC(C(=O)NC(C)C)CC2)c1	1	0	77*	-1	-9	-7
O=[N+]([O-])c1nn(-c2cccc(Cl)c2)n(O)c1=NC1CCCCC1	5	-1	56*	-1	15	14
Cc1cc(NC(=O)N2CCOCC2)no1	-2	0	-11	1	.	.
O=C(O)COCc1nc2ccccc2c(=O)[nH]1	-1	0	2	-1	.	.
FC(F)(F)c1ccccc1CN1CCN(C2C3CC4CC(C3)CC2C4)CC1 (stereo not given)	-2	0	76*	0	15	11
CCOC(=O)CCCCC(=O)c1[nH]c(=O)n(C(=O)c2ccccc2)c1C	-5	-2	89*	0	115*	98*
O=C(O)c1sc2cnccc2c1-n1cccc1	9	1	11	-1	.	.
CCNc1nc(Oc2ccc(=O)[nH]n2)nc(SC)n1	2	0	8	1	.	.
CC(=O)N1CCC(N(C(=O)Nc2cccc(Cl)c2C)C(C)C)CC1	-1	0	4	0	.	.
Cc1ccc(Nc2nc(CSc3nnnn3C)cs2)cc1	-42	0	1	0	.	.
O=[N+]([O-])c1ccc(S(=O)(=O)N2CCN(CCCc3ccccc3)CC2)cc1	2	0	56*	1	14	15
COc1ccc(C(=O)N2CCCC(N3CCC(CO)CC3)C2)o1 (stereo not given)	0	0	10	-1	.	.
COc1ccc(C(=O)N2CCN(Cc3ccco3)CC2)cc1	-4	0	55*	1	-13	6
CCN(CC)c1nc(NCCOc2ccccc2)nc(Nc2cccc(N(C)C)c2)n1	-6	0	61*	-1	7	6
CCOc1ccc2nc(SCC(=O)Nc3cccc([N+](=O)[O-])c3)sc2c1	10	1	15	-1	.	.
SMILES	TEAD-YAP inh	FBW7 activator	MITF primary	GPR151 activ	MITF inh conf	AlphaScreen intf2	others
Cc1ccccc1CN1CCN(Cc2ccccn2)CC1	-14	0	79*	1	13	21
O=C(Nc1nc(CC(=O)N2CCc3ccccc3C2)cs1)C1CC1	13	0	59*	1	-2	-1
O=C(CN1CCCc2ccccc21)N/N=C/c1ccccc1	-3	0	-5	1	.	.
Cc1c(NC(=O)c2ccc(OCc3ccccc3)cc2)c(=O)n(-c2ccccc2)n1C	0	0	-17	-3	.	.
CC(C)NC(=O)CCCCCn1nnc2ccccc2c1=O	2	0	-6	1	.	.
CCOc1cc(/C=N/NC(=O)C(=O)N/N=C/c2ccc(O)c(OCC)c2)ccc1O	4	0	-1	1	.	.
Brc1ccc(CN2CCN(Cc3ccccc3)CC2)o1	1	0	55*	0	4	15
CN(C)/C=C/C=C/C(=O)c1cccc(C(=O)/C=C/C=C/N(C)C)c1O	-8	0	56*	1	79*	-11	AS interf DR=>6.5
Cc1nc(-n2cccc2)sc1C(=O)N1CCN(Cc2csc(-c3ccccc3)n2)CC1	30	0	11	-2	.	.
CC(O)C(=O)N/N=C/C=C/c1ccc([N+](=O)[O-])o1 (stereo not given)	0	-1	55*	3	71*	2	AS interf DR=>7.2
Cc1ccc(C(=O)COC(=O)C(C(C)C)N2C(=O)C3C4C=CC(C4)C3C2=O)cc1[N+](=O)[O-] (stereo not given)	-3	0	82*	2	8	11
Oc1ccc(Cl)c2cccnc12	4	0	18	-1	.	.
CCCCC[C@H](O)/C=C/[C@H]1C=CC(=O)[C@@H]1C/C=C\CCCC(=O)O	.	.	-3	1	.	.
CC(C)N(CCNc1nc(Nc2ccc(N3CCOCC3)cc2)nc2c1ncn2-c1ccccc1)C(C)C	13	0	10	-1	.	.
Cc1cc(C(=O)N2CCN(CC(=O)c3cccs3)CC2)no1	-4	0	61*	0	7	12
CN1CC(=O)N2CCN(C(=O)NC3CCCCC3)C[C@@H]2C1=O	1	0	74*	0	74*	-4	AS interf DR=>6.5
COc1cccc2cc(C(=O)Nc3ccccc3)c(=Nc3ccc(F)cc3)oc12	-40	0	0	0	.	.
CN1CCCN(Cc2cc(F)ccc2F)CC1	12	1	70*	-1	-3	2
c1ccc(-c2nc(NC3CCCCC3)c3oc4ccccc4c3n2)cc1	10	1	9	0	.	.
CCOC(=O)C(C)(C)N(Cc1ccc(Cl)cc1)S(=O)(=O)c1ccc([N+](=O)[O-])cc1	-3	0	14	-3	.	.
COc1ccc(-c2cnnc(N[C@H]3CCCCNC3=O)n2)cc1	-20	0	2	0	.	.
O=C(O)CCCCCNS(=O)(=O)c1ccc(Cl)c(C(F)(F)F)c1	3	0	4	0	.	.
O=[N+]([O-])c1ccc(OCCNCc2ccco2)cc1	-10	0	56*	-2	-14	-5
Cc1ccc(-c2csc(=Nc3ccc(F)cc3)n2CCc2ccc(S(N)(=O)=O)cc2)cc1C	7	0	17	1	.	.

Source: PubChem (The Scripps Research Institute Molecular Screening Center)
